Data: PubChem BioAssay AID2451 (National Center for Advancing Translational Sciences (NCATS), 2010)
Screen size: about 290,000 compounds; about 2,100 (0.72%) were called active. Inconclusive results (about 4%) are left out. The call rests on the fitted dose curve; in most records, active means well fitted inhibition curve with a large enough effect; inconclusive means small, poorly fitted or top-dose-only effect, or effect the other way; inactive means flat fitted curve, though single readings scatter. The full list was thinned out, with actives kept by preference.

molecular target: Fructose-bisphosphate aldolase (Giardia intestinalis (strain ATCC 50803 / WB clone C6)) (UniProt A8B2U2); experiment: qHTS Assay for Inhibitors of Fructose-1,6-bisphosphate Aldolase from Giardia Lamblia; details: purified Giardia FBPA; series mostly up to 59.6 µM; activity, negative = inhibition: at the top concentration; further: nearly all actives have a fitted effect of over 55% in size
Sequence (A8B2U2 whole entry, looked up): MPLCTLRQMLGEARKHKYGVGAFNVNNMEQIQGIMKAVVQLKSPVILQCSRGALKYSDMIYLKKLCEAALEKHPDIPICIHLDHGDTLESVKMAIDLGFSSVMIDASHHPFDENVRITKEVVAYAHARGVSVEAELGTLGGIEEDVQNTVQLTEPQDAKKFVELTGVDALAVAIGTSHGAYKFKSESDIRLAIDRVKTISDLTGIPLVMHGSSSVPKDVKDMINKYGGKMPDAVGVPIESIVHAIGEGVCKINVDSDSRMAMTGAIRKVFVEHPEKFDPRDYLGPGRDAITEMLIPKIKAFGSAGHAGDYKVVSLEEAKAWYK
Excerpt: Assay Provider: Osnat Herzberg, University of Maryland
The objective of this project is to obtain compounds that inhibit Giardia lamblia growth. G. lamblia is a human pathogen which afflicts impoverished nations; it is the most common cause of outbreaks of diarrhea in the United States. During the course of our study of potential drug targets in Giardia, we have identified the Class II (Zn2+ functions in electrophilic catalysis) fructose-1,6-bisphosphate aldolase (FBPA) as an excellent candidate for drug targeting. FBPA is a key glycolytic pathway enzyme, essential for G. lamblia survival. The human FBPA belongs to the Class I aldolases, which have a different substrate binding site structure and a radically different catalytic mechanism (employing a lysine-Schiff base intermediate). Therefore, affinity-based or mechanism-based inhibitors of the Giardia FBPA are expected not to interfere with the catalytic function of the human FBPA.
A glyceraldehyde-3-phosphate dehydrogenase/triose phosphate isomerase/NAD/arsenate coupled assay was adapted to the 1536-well HTP format for use in the primary screen. This was done by coupling it to a diaphorase/resazurin/resorufin reaction that can be monitored by fluorescence (excitation, 544 nm; emission, 590 nm). Compounds identified in this screen will be further evaluated by coupling the glycerol-3-phosphate/triose phosphate isomerase/NADH assay to a phenazine methosulfate/tetranitroblue tetrazolium color reaction. False positives due to the dehydrogenases and diaphorase inhibition will be eliminated, and selectivity assay will triage inhibitors of mammalian triose phosphate isomerase and the Class I FBPA. G. lamblia FBPA inhibitors identified by the in vitro analyses will be examined for growth inhibition of Giardia trophozoites, and for cytotoxicity in human cells.
Step,Parameter,Value,Description
1,Enzyme reagent,2 uL,40 nM FBPA
2,Compound,23 nL,3.68 nM-57.5 uM final concentration
3,Time,10 min,RT Incubation
4,Substrate/detection Reagent,2 uL,Substrate + enzyme coupling system + AmpLite Red kit
5,Time,20 min,RT Incubation
6,Detector,525 nm/598 nm (Fluorescence),ViewLux Fluorescence Read (Read 1)
1,Medium-binding black solid-bottom Kalypsys plates. FRD or Kalypsys dispenser, 2 uL of FBPA enzyme. Bottle kept at 4C.
2,Compound Library (10 mM ,1:5 dilution). Pin-transferred for a [final] range of 3.68 nM-57.5 uM.
4,FRD or Kalypsys dispenser, 2 uL of reaction mixture. Bottle kept at 4C and covered in foil to protect from light.
6,ViewLux Protocol 1194; Excitation filter wheel A (525/20 Pol; BODIPY TMR FP), Emission filter wheel B (598/25 S; BODIPY TMR FP S).
Keywords: Fructose-bisphosphate aldolase, FBPA , Giardia lamblia , Giardia, HTS, Inhibitors
On the % scale 0 is the no-effect control and ±100 the full control effect; potency means the concentration at half of the fitted maximal effect.

Row | Structure (SMILES) | activity, negative = inhibition | Potency
1 | COc1ccc(/C=C/C(=O)NC(=S)NN2CCCCC2c2cccnc2)cc1 (stereo unspecified) | -11.6% (inactive) | –
2 | NS(=O)(=O)c1ccc(N=Nc2c(O)[nH]c3ccc(Br)cc23)cc1 | 22.7% (inactive) | –
3 | O=C(Cc1c[nH]c2ccccc12)OCCOC(=O)Cc1c[nH]c2ccccc12 | -8.65% (inactive) | –
4 | CC(C)c1ccc(/C=C2\NC(=O)NC2=O)cc1 | -2.07% (inactive) | –
5 | COc1ccc2c(c1)C(=C(C#N)C#N)C(=O)N2CCc1ccccc1 | – | 2.51 µM (active)
6 | Cc1cccc([C@@H]2[C@@H]3C(=O)N(Cc4ccccc4)C(=O)[C@@H]3[C@]3(C)C(=O)N(c4ccc(Br)cc4)C(=O)N23)c1 | 16.2% (inactive) | –
7 | COc1ccc(CNc2nc3c(c(=O)[nH]c(=O)n3C)n2Cc2ccccc2)cc1 | -2.3% (inactive) | –
8 | O=C(Nc1ccccc1Cl)Nc1cccc2cccnc12 | -7.02% (inactive) | –
9 | CSCc1nnc(NC(=O)c2ccc(S(=O)(=O)N3CCCCC3C)cc2)o1 (stereo unspecified) | -19.3% (inactive) | –
10 | Fc1ccc(-c2ccc(NCCN3CCOCC3)nn2)cc1 | -1.31% (inactive) | –
11 | Oc1[nH]c2ccc(Br)cc2c1N=Nc1nn[nH]n1 | – | 15.8 µM (active)
12 | COc1ccc(C(=O)NC(=S)N2CCCCC2c2cccnc2)cc1OC (stereo unspecified) | – | 3.55 µM (active)
13 | C=CCNC(=S)/N=c1/ccccn1Cc1ccccc1 | – | 14.1 µM (active)
14 | CCN(CC)c1ccc2oc(=O)c(C)nc2c1 | – | 2.51 µM (active)
15 | CC(C)NC(=O)C(=O)N/N=C/c1ccco1 | -7.41% (inactive) | –
16 | CC(C)Nc1ccc(-n2nc3ccccc3[n+]2[O-])cc1 | -3.63% (inactive) | –
17 | C=CCSc1nc2c(c(=O)[nH]c(=O)n2C)n1Cc1ccccc1 | 18.8% (inactive) | –
18 | Cn1nnc(NC(=S)NC(=O)c2ccccc2)n1 | – | 3.15 µM (active)
19 | Nc1ccc2nc3c(=O)[nH]c(=S)[nH]c3nc2c1 | – | 3.54 µM (active)

Row | Structure (SMILES) | activity, negative = inhibition | Potency
20 | Cc1ccc(SCC(CC(C)C)N2CCN(CCc3ccccc3)CCC2=O)cc1 (stereo unspecified) | 0.403% (inactive) | –
21 | O=C(NC(=S)N1CCCCC1c1cccnc1)c1ccccc1 (stereo unspecified) | -26.5% (inactive) | –
22 | NS(=O)(=O)c1ccccc1NC(=O)c1c(O)c2ccccc2[nH]c1=O | -2.83% (inactive) | –
23 | Cc1nnc(N/N=C/c2cccs2)[nH]c1=O | -7.41% (inactive) | –
24 | COCn1c(C(O)c2ccccc2)cc2ccccc21 (stereo unspecified) | 9.67% (inactive) | –
25 | O=C(CSc1cccc[n+]1[O-])c1ccc(-c2ccccc2)cc1 | – | 17.7 µM (active)
26 | COc1c(O)c2c(=O)cc(OC)c3c4c(OC)cc(=O)c5c(O)c(OC)c6c(c(c1C[C@@](C)(O)[C@H]6C(C)=O)c23)c54 | -22.3% (inactive) | –
27 | COc1ccccc1N1CCN(Cc2ccc(OC)c3ccccc23)CC1 | -12.6% (inactive) | –
28 | Cc1ccccc1-n1nc(C)c2c1N=C1C(Cl)=CC(Cl)=CN1C2c1ccc(C(=O)O)cc1 (stereo unspecified) | – | 12.6 µM (active)
29 | CN(C)CCN(C(=O)C1=COCCO1)c1nc2ccc(Cl)cc2s1 | -10.9% (inactive) | –
30 | CN1C2C=C(N(C(=O)c3ccc(Cl)cc3)c3ccccc3)CC1CC2 (stereo unspecified) | -4.66% (inactive) | –
31 | Cc1cccc([C@@H]2[C@@H]3C(=O)N(C)C(=O)[C@@H]3[C@@H]3C(=O)Nc4ccccc4C(=O)N23)c1 | -14.7% (inactive) | –
32 | O=C(CSc1cccc[n+]1[O-])c1ccc(Cl)cc1 | -5.54% (inactive) | –
33 | COc1cc(Cl)ccc1OCc1cc(C(=O)N2CC[C@@H]3CCCC[C@H]3C2)no1 | 10.8% (inactive) | –
34 | Cc1nn(C)cc1N1C(=O)c2cccc3c(N)ccc(c23)C1=O | -6.4% (inactive) | –
35 | CCOC(=O)c1c(-c2ccccc2)oc2cc(Br)c(O)c(C=O)c12 | -9.36% (inactive) | –
36 | COc1ccc(-n2ncc3c(SCC(=O)NNC(C)=O)ncnc32)cc1 | 13.2% (inactive) | –
37 | Cc1cccc2c(CCN)c[nH]c12 | -6.67% (inactive) | –
38 | N#Cc1ccc(C2N=C(c3ccccc3)NO2)cc1 (stereo unspecified) | -0.519% (inactive) | –

Row | Structure (SMILES) | activity, negative = inhibition | Potency
39 | Cc1cc(C)c(NC(=O)CN2CCCCCC2)c(C)c1 | -2.14% (inactive) | –
40 | CCCCC(C(=O)NC(C)(C)C)N(Cc1ccccc1)C(=O)c1snc(C(N)=O)c1N (stereo unspecified) | 3.79% (inactive) | –
41 | O=C(CCN1C(=O)COc2ccccc21)NCCCN1CCN(c2ccc(F)cc2)CC1 | -0.235% (inactive) | –
42 | Cc1cccc(C)c1OCCN1CCOCC1 | – | 15.8 µM (active)
43 | COCCN(CCOC)C(=S)Nc1ccccc1Cl | 3.46% (inactive) | –
44 | Cc1cc(OCCN2CCCC2)ccc1C(C)C | -14.5% (inactive) | –
45 | COc1ccc(CNC(=O)c2ccc(Br)s2)cc1OC | 2.95% (inactive) | –
46 | CCc1ccc(NC(=O)N2CCc3ccccc3C2)cc1 | 5.4% (inactive) | –
47 | CC(C)c1ccc(S(=O)(=O)N2CCC3(CC2)OCCO3)cc1 | 7.89% (inactive) | –
48 | CCc1cccc(NC(=S)N(CCN(C)C)C2CCN(C(C)C)CC2)c1 | -10.9% (inactive) | –
49 | Cc1noc(C)c1-c1ccc2ncnc(NCc3ccc4[nH]ccc4c3)c2c1 | 0.0751% (inactive) | –
50 | COCCCNC(=S)N1CCN(c2nc(-c3cccc(OC)c3)cs2)CC1 | -13.5% (inactive) | –
51 | Cc1ccc(NC2(C#N)C(=O)Nc3ccccc32)cc1 (stereo unspecified) | -29.3% (inactive) | –
52 | Cc1ccccc1-n1nc(C)c2cc(C(=O)NC3CC3)sc21 | 0.949% (inactive) | –
53 | CC(C)CN(Cc1c(O)ccc2c(=O)c(-c3ccccc3)coc12)CC(C)C | 8.57% (inactive) | –
54 | O=C(N/C(=C/c1ccc(Cl)cc1)C(=O)N1CCCCC1)c1ccco1 | 8.42% (inactive) | –
55 | CCN(CC)S(=O)(=O)c1ccc(-c2cn3ccc(C)cc3n2)cc1 | 4.66% (inactive) | –
56 | Cc1cc(N=Nc2ccc3ccccc3c2)ccc1O | -0.276% (inactive) | –
